Where “and” joins values, the source holds several entries; their conditions need not be identical. Identical values can stand only once. Some compounds were tested as several samples or in several runs, with calls that do not always agree. Calls of active or inactive are those of the source.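 How the source made its calls, unless noted: active means thallium flux through the channel raised or lowered by more than 3 SD from vehicle-only wells, actives on both sides; inactive means the rest.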

We go through three compounds from PubChem BioAssay.

Assay [1] can be described thus: stimulators of nuclear beta-catenin in C2C12, primary screen, imaging, WNT3A-conditioned medium, mouse C2C12, NPC library (AID 1117326; in the data active means nuclear beta-catenin stimulation mostly above about 4.2%, no sharp cut-off; inactive means mostly below about 10%). As to conditions: stronger effect = higher value.
A short description of assay [2]: stimulators of insulin release from INS-1E, primary screen, cell-based, 5 mM glucose, NPC library (AID 1117329;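 active means compound raises insulin release from rat beta cells at 5 mM glucose, no numeric limit stated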). As to conditions: rat INS-1E insulin secretion, at 10 µM, stronger effect = higher value.
The nature of assay [3]: growth inhibition of GSK3B-pretreated HCT116 cells – cell-based, CellTiter-Glo, 0.2 to 20 µM (AID 1117336;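 active means compounds lowering colon cancer cell viability after pretreatment blocking the GSK3B kinase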). As to conditions: HCT116 viability after GSK3B inhibitor, at 20 µM, stronger effect = higher value. On the technique in general: Cellular ATP, detected with luciferase, serves as a proxy for viable cell number.
A short description of assay [4]: inhibition of endothelial tube formation, primary screen, imaging, VEGF stimulated, CD31 staining, tube area, NPC library (AID 1117340;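 active means compound that reduces growth-factor-driven endothelial tube area in a mixed cell culture, no cutoff stated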). As to conditions: VEGF-stimulated ADSC/ECFC co-culture, at 10 µM, stronger effect = higher value.
A short description of assay [5]: glucagon-like peptide 1 release enhancers, primary assay, NCI-H716 cell line, NPC library (AID 1117341;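 active means compound raises GLP1 secretion from the human gut endocrine cells, with no numeric limit stated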). As to conditions: NCI-H716 cells, at 10 µM, stronger effect = higher value.
Assay [6] can be described thus: HCT116 colon cancer cell growth inhibition, primary screen, CellTiter-Glo luminescence, NPC library (AID 1117342;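 active means compounds that lower survival of HCT116 colon cancer cells in the luminescence readout, no numeric limit stated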). The note with it: at 20 µM (top of the series).
A short description of assay [7]: CellTiter-Glo luminescent readout of SW480 viability loss, NPC library primary (AID 1117343;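 active means compounds that lower viability of the colon cancer cells in the luminescence readout, with no numeric limit stated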). The note with it: CellTiter-Glo luminescence; at 20 µM (top of the series).
Assay [8] in a line: decreased DLD-1 cellular survival, CellTiter-Glo luminescent readout, NPC compound collection, primary HTS (AID 1117346;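 active means compounds that lower survival of DLD-1 colon cancer cells in the luminescence readout, no cutoff given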). The note with it: DLD-1 viability, CellTiter-Glo luminescence; at 20 µM (top of the series).
Assay [9] concerns the target 6-phosphogluconate dehydrogenase, decarboxylating (Homo sapiens) (UniProt P52209). The assay is described as follows: 6PGD enzyme inhibitors, primary screen, biochemical, human, recombinant enzyme, NADPH absorbance (AID 1159550;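 active means at least 20% inhibition of 6-phosphogluconate dehydrogenase activity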). The note with it: recombinant 6PGD, NADPH absorbance 341 nm; at 10 µM; stronger effect = higher value.
Assay [10] is described as follows: survival rescue of mitochondrial mutant cells in low glucose, primary screen, MELAS cybrids, Rieske KO mouse fibroblasts, CellTiter-Glo (AID 1508586;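 active means mean z-score across replicates of 1.96 or higher in either the MELAS or the Rieske mutant cell line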;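 further: z relative to plate mean and SD of compound and empty wells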).
The target of assay [11] is NAD(+) hydrolase SARM1 (Homo sapiens) (UniProt Q6SZW1). The assay is described as follows: SARM1 TIR NADase inhibitors, cell lysate, NAD-Glo luminescence (AID 1508614;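 active means compound whose remaining NAD level is above about 45 nM, limit read from the data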). The note with it: SAM-TIR HEK293T lysate NADase, at 1 µM, stronger effect = higher value.
NAD(+) hydrolase SARM1 (Homo sapiens), sequence (Q6SZW1 whole entry, looked up, the tested form may be a part): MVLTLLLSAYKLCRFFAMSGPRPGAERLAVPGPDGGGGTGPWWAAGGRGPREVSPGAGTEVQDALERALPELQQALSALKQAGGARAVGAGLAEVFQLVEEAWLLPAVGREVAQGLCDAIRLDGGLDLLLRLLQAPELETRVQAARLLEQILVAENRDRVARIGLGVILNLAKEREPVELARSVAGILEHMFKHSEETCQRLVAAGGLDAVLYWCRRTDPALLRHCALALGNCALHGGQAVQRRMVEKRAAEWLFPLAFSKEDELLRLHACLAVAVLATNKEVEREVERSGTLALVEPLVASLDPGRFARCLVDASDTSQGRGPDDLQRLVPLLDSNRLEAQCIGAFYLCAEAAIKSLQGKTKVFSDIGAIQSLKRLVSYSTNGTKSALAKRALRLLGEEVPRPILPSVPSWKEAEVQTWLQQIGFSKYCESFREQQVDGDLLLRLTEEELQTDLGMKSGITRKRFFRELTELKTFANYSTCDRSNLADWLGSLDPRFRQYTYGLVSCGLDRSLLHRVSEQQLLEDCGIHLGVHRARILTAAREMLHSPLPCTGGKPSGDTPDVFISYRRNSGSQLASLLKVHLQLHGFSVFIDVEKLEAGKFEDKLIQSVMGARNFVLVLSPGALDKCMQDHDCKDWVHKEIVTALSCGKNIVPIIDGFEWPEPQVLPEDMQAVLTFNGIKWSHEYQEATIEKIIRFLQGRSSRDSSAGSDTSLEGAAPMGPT
Assay [12] addresses Mitogen-activated protein kinase 7 (Homo sapiens) (UniProt Q13164). The assay is described as follows: ERK5 transactivation activators in reporter cells, primary screen, cell-based, HTS (AID 1508626;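 active means luciferase signal above three times the same-plate solvent-only control wells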;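 further: luciferase driven by Gal4-ERK5 fusion binding five Gal4 sites before minimal TATA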). The note with it: HeLa Gal4-ERK5 transactivation, 18 h, at 5 µM, stronger effect = higher value.
The next assay relates to F380Y. The assay is described as follows: modulators of BK channel variants, profiling panel, selectivity assay, cell-based, U2OS BacMam, thallium flux, beta subunits (AID 1259406).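 Further: initial slope of Thallos dye fluorescence rise after thallium is added; log ratio against the mean of 0.3% DMSO vehicle wells on the same plate.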 As to conditions: at 30 µM.
For another assay, the system named is F380Y/beta2Delta. The description is as above. As to conditions: at 30 µM.
Assay [13] deals with Calcium-activated potassium channel subunit alpha-1 (Homo sapiens) + Leucine-rich repeat-containing protein 26 (Homo sapiens) (UniProt Q12791+Q2I0M4). The description is as above. The note with it: F380Y/Slo1WT/gamma1, at 30 µM.
Calcium-activated potassium channel subunit alpha-1 (Homo sapiens) + Leucine-rich repeat-containing protein 26 (Homo sapiens), sequence (Q2I0M4 whole entry, looked up, one chain of several): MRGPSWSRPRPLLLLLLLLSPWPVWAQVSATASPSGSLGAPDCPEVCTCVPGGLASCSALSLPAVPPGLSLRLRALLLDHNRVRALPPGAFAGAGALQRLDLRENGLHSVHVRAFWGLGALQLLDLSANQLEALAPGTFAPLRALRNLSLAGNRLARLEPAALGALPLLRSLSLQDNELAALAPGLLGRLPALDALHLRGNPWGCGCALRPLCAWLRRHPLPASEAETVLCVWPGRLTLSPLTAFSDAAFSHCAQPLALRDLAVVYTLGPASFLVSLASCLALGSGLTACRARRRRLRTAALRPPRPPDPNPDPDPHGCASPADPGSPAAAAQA
The next assay relates to R275C. Described as above. As to conditions: at 30 µM.
The next assay deals with R275C/beta1. The assay is described as above. As to conditions: at 30 µM.
The subject of a further assay is R275C/beta2Delta. The description is as above. As to conditions: at 30 µM.
A short description of assay [14]: differential killing of epithelial or mesenchymal cells, primary screen, imaging, PC-3E GFP, TEM4-18 mCherry, co-culture (AID 1345086;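 active means compounds killing one labelled cell type while sparing the other, by normalised counts and ratio limits, not self-fluorescent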;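 on all read-outs here: cells exposed to compound for 72 h before imaging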;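 on red/green cell ratio (normalised): normalised mesenchymal count divided by normalised epithelial count so high means epithelial killing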). As to conditions: imaging cell counts, at 1 µM; for red/green cell ratio (normalised): actives lie on both sides, counts scaled to control wells, 1 = unselective.
Assay [15] is described as follows: sensitizers of A549 cells to miR-34 induction, primary screen, imaging, A549 dox-inducible miR-34, nuclei and caspase counts (AID 1347080;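 active means compounds whose cell count with miR-34 switched on is under 0.7 times the count with it off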). As to conditions: A549 miR-34 inducible, Hoechst nuclei count, 48 h.
The mark [16] stands for this setting: MELAS cybrid survival, CellTiter-Glo 48 h, stronger effect = higher value.
Setting [17] is: Rieske KO mouse fibroblast survival, CellTiter-Glo 72 h.
The mark [18] stands for this setting: measured here: epithelial PC-3E GFP cell survival.
Setting [19] is: measured here: mesenchymal TEM4-18 mCherry cell survival.

Mitogen-activated protein kinase 7 (Homo sapiens), sequence (Q13164 whole entry, looked up, the tested form may be a part): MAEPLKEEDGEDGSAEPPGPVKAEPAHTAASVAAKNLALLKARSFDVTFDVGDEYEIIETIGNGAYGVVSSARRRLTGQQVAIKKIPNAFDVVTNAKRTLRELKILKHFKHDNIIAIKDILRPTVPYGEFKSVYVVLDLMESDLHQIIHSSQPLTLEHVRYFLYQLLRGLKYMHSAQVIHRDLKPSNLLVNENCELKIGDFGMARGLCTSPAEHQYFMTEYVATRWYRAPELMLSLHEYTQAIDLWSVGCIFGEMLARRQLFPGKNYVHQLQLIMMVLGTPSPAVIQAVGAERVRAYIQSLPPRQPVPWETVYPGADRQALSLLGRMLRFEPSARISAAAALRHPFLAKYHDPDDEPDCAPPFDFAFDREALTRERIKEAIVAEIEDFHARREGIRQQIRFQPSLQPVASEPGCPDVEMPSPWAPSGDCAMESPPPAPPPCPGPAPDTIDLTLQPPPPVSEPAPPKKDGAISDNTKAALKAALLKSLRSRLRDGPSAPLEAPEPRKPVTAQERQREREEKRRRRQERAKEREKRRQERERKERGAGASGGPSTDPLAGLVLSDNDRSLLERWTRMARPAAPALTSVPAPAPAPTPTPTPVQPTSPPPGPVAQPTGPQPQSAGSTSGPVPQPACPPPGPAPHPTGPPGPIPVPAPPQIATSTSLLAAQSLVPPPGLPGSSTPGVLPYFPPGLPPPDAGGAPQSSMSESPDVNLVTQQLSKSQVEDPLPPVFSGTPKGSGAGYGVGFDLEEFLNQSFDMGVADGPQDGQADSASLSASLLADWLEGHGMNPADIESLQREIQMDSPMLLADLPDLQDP
6-phosphogluconate dehydrogenase, decarboxylating (Homo sapiens), sequence (P52209 whole entry, looked up): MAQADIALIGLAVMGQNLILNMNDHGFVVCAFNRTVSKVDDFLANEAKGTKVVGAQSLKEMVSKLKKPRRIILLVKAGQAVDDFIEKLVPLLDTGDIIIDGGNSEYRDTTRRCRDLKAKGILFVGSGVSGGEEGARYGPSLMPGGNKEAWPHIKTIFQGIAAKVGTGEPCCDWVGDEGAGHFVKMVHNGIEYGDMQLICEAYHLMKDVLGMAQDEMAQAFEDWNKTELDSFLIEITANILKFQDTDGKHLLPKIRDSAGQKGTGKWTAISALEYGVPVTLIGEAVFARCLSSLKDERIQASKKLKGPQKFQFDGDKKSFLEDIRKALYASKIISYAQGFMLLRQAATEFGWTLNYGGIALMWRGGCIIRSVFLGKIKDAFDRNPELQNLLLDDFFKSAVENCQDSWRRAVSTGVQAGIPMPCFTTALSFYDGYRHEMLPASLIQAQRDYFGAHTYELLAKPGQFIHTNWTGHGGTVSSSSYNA

The inhibition is the drop in the measured response relative to a control, in per cent. Turning to `COc1ccc([C@@H]2Sc3ccccc3N(CCN(C)C)C(=O)[C@@H]2OC(C)=O)cc1`, the nuclear beta-catenin stimulation in [1] (at 10 µM) is 0.5% (inactive); in [1] (stimulation, at 2 µM), -0.4%. Besides, the insulin secretion stimulation in assay [2] was 1.15% (inactive). Further, in assay [3], the viability decrease was 17% (inactive). Besides, the tube area decrease in assay [4] is -3.8% (inactive). Besides, the GLP1 secretion stimulation in [5] is 2.5% (inactive). Also, the inhibition of viability in [6] was 32.9% (inactive). The viability decrease (inhibition) in assay [7] is 47.4% (inactive); in assay [8], 32.3% (inactive). The inhibition in assay [9] was -12.8% (inactive). Further, the z-score in [10] (setting [16]) is 0.628 (inactive) and 0.162 (inactive); in assay [10] (setting [17]), -0.0359 and -0.282. In addition, the remaining NAD in assay [11] was 10 nM (inactive). Further, the luciferase signal in assay [12] is 68 AU (inactive). Also, the log fold change Tl+ flux in the assay on F380Y is 0.0589 (inactive); with F380Y/beta2Delta, -0.00376 (inactive); in assay [13], 0.0123 (inactive); in the assay on R275C it was -0.0404 (inactive); with R275C/beta1 it was 0.0836 (inactive); in the assay on R275C/beta2Delta, 0.0243 (inactive).

Regarding `CN(C)c1ccc(O)c2c1C[C@H]1C[C@H]3[C@H](N(C)C)C(=O)C(C(N)=O)=C(O)[C@@]3(O)C(=O)C1=C2O`, the nuclear beta-catenin stimulation in [1] (at 10 µM) is 3.7% (inactive); in [1] (stimulation, at 2 µM), 6.6%. The insulin secretion stimulation in assay [2] was 1.5% (inactive). In assay [3], the viability decrease was -31.1% (inactive). Also, in assay [4], the tube area decrease was 6.7% (inactive). Also, in assay [5], the GLP1 secretion stimulation is -1.4% (inactive). Further, the inhibition of viability in assay [6] is 17.9% (inactive). The viability decrease (inhibition) was 65.6% (active) in [7] and 74.4% (active) in assay [8]. The inhibition in assay [9] is -17.9% (inactive). In assay [14], the red/green cell ratio (normalised) was 1.2 (inactive). The normalised cell number in [14] (setting [18]) was 0.99; in [14] (setting [19]) it was 1.19. Besides, the fold change in assay [15] (stronger effect = lower value, cell number ratio, induced over uninduced) is 1.15 (inactive) and 0.819 (inactive) and 0.689 (active); in assay [15] (measured here: relative caspase fold change +Dox/-Dox) it was 0.974 and 2.86 and 1.89. Also, the cell count in assay [15] (measured here: total cells with miR-34 induction, stronger effect = lower value) is 2650 and 5110 and 3260; in assay [15] (measured here: total cells without miR-34 induction), 2300 and 6240 and 4740. The z-score in [10] (setting [16]) was -2.76 (inactive) and 0.283 (inactive); in assay [10] (setting [17]), -3.81 and -1.93. Besides, the remaining NAD in assay [11] is 10 nM (inactive). Moreover, the luciferase signal in assay [12] is 52 AU (inactive). For the same compound, the log fold change Tl+ flux in the assay with F380Y was -0.0263 (inactive); in the assay on F380Y/beta2Delta, 0.045 (inactive); in [13], 0.0283 (inactive); with R275C, -0.0348 (inactive); in the assay with R275C/beta1 it was -0.00562 (inactive); in the assay with R275C/beta2Delta, -0.0532 (inactive).

Consider `c1ccc(-c2ccc(C(c3ccccc3)n3ccnc3)cc2)cc1` (stereo not given), for which the nuclear beta-catenin stimulation in [1] (at 10 µM) is -0.1% (inactive); in [1] (stimulation, at 2 µM), 0.5%. In addition, the insulin secretion stimulation in [2] is 0.3% (inactive). In addition, in [3], the viability decrease was 99.7% (active). In assay [4], the tube area decrease was 23.9% (inactive). For the same compound, in assay [5], the GLP1 secretion stimulation was 8.2% (inactive). Also, the inhibition of viability in assay [6] is 101% (active). The viability decrease (inhibition) in assay [7] was 141% (active); in assay [8], 104% (active). The inhibition in assay [9] is 12.4% (inactive). The red/green cell ratio (normalised) in [14] is 1.06 (inactive). Further, the normalised cell number in assay [14] (setting [18]) amounted to 0.98; in assay [14] (setting [19]) it was 1.04. Moreover, the z-score in assay [10] (setting [16]) was -0.456 (inactive) and -0.0732 (inactive) and 0.0643 (inactive); in assay [10] (setting [17]), -0.196 and 0.568 and 0.472. The remaining NAD in [11] is 10 nM (inactive). Also, in assay [12], the luciferase signal was 56 AU (inactive). Besides, the log fold change Tl+ flux is -0.00418 (inactive) with F380Y; 0.0145 (inactive) with F380Y/beta2Delta; 0.0139 (inactive) in assay [13]; -0.0477 (inactive) with R275C; 0.164 (active) in the assay on R275C/beta1; -0.336 (active) in the assay with R275C/beta2Delta.
